Values joined by “and” are separate entries in the source; they are usually repeats but may differ in a detail not shown here. Equal entries are not always repeated. Inconclusive results are not listed. Entries that show only a call come without a potency. Where a structure was tested more than once in an assay, its records may differ in their call. Active and inactive are the calls of the source. Unless noted, calls follow the shape of the dose curve; as a rule, active = well fitted curve in the direction sought with a large enough effect in the repeat runs; inconclusive = weak or mixed curves; inactive = no such curve, though single readings can be large; an effect the other way counts as inactive or inconclusive.
Assays:
[1] = qHTS assay to identify small molecule antagonists of the sonic hedgehog signaling (Shh) pathway (AID 1259369; calls by dose curve; also: nearly all actives have a fitted effect of over 45% in size; also: potency is read from the fitted curve at half-maximal effect)
Summary of the method: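 Screening used 3T3Gli1-Luc cells at 2,000 per well, compounds delivered in DMSO, and conditioned medium as agonist stimulus; plates incubated 24hr at 37 C and 5% CO2 before a 30min luciferase step.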

[2] = qHTS assay to identify small molecule agonists of the androgen receptor (AR) signaling pathway in the presence of an antagonist - cell viability counter screen (AID 1259379); also: nearly all actives have a fitted effect of over 25% in size; also: potency is read from the fitted curve at half-maximal effect
Summary of the method: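 In MDA-kb2 cells (human breast carcinoma, MMTV-luciferase), compounds at 15 concentrations plus 3.0uM nilutamide; 16 hr, 37C, 0% CO2; CellTiter-Fluor fluorescence read for viability.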

[3] = qHTS assay to identify small molecule agonists of the estrogen receptor beta (ER-beta) signaling pathway - cell viability counter screen (AID 1259380); also: nearly all actives have a fitted effect of over 30% in size; also: potency is read from the fitted curve at half-maximal effect
Summary of the method: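 Viability of ER-beta-UAS-bla HEK293T cells was determined by CellTiter-Glo luminescence following 16 hr treatment with test compounds at 37C.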

[4] = qHTS assay to identify small molecule antagonists of the estrogen receptor beta (ER-beta) signaling pathway - cell viability counter screen (AID 1259382); also: nearly all actives have a fitted effect of over 55% in size; also: potency is read from the fitted curve at half-maximal effect
Summary of the method: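 Tox21 10K library tested in qHTS format on ER-beta-bla HEK293T cells stimulated with 1nM E2; 16 hr treatment at 37C. Same-well CellTiter-Glo luminescence served as the cell viability measure.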

[5] = qHTS assay to identify small molecule agonists of the estrogen receptor alpha (ER-alpha) signaling pathway in the presence of an antagonist - cell viability counter screen (AID 1259386);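 also: cells exposed to compounds for 22 h at 37 °C before the viability read; nearly all actives have a fitted effect of over 30% in size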; also: potency is read from the fitted curve at half-maximal effect
Summary of the method: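 Fluorescent CellTiter-Fluor viability signal from VM7Luc4E2 cells, with the reagent added during the final hour of a 22hr compound exposure at 37C in the presence of 10.0nM ICI-182,780.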

[6] = target: Estrogen receptor (Homo sapiens) (UniProt P03372); test: qHTS assay to identify small molecule agonists of the estrogen receptor alpha (ER-alpha) signaling pathway in the presence of an antagonist (AID 1259383; calls by dose curve; also: nearly all actives have a fitted effect of over 15% in size; also: potency is read from the fitted curve at half-maximal effect; as to activation: top concentration of the series differs between compounds)
Sequence of Estrogen receptor (Homo sapiens) (P03372 whole entry, looked up): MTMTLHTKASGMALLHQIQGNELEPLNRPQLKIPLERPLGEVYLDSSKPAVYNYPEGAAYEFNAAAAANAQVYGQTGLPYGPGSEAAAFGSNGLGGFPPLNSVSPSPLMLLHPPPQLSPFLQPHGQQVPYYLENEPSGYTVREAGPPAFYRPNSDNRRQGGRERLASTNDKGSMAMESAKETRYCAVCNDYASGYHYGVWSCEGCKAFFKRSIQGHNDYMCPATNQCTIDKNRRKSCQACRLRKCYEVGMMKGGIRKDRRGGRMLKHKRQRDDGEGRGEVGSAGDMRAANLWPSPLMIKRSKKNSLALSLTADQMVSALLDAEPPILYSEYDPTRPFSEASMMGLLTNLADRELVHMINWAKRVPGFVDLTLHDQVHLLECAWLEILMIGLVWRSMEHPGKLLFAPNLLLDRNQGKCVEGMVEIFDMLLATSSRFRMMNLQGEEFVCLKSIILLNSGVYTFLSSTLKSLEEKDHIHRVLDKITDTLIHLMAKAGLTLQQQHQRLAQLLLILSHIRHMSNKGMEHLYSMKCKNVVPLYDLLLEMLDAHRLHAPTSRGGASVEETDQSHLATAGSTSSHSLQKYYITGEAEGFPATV
Summary of the method: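 In VM7Luc4E2 cells, 4,000 per well, compounds at 15 concentrations were co-incubated 22hr at 37C with 10.0nM final ICI-182,780. Luminescence from the stably transfected 4×ERE-luciferase reporter was recorded 30min after ONE-Glo addition.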

[7] = qHTS assay to identify small molecule agonists or antagonists of the thyroid stimulating hormone receptor (TSHR) signaling pathway - wild type cell line counter screen (AID 1259384; calls by dose curve)
Summary of the method: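 Wild-type HEK293 cells were plated 18 h at 37 C/5% CO2, pin-dosed with compound plus Ro20-1724 medium, held 30 min at room temperature, then given cAMP-d2 and anti-cAMP-cryptate; fluorescence was read after 1 h. Fifteen concentrations, triplicate.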

[8] = target: Thyrotropin receptor (Homo sapiens) (UniProt P16473); test: qHTS assay to identify small molecule antagonists of the thyroid stimulating hormone receptor (TSHR) signaling pathway (AID 1259385; calls by dose curve; also: nearly all actives have a fitted effect of over 20% in size; also: potency is read from the fitted curve at half-maximal effect)
Sequence of Thyrotropin receptor (Homo sapiens) (P16473 whole entry, looked up): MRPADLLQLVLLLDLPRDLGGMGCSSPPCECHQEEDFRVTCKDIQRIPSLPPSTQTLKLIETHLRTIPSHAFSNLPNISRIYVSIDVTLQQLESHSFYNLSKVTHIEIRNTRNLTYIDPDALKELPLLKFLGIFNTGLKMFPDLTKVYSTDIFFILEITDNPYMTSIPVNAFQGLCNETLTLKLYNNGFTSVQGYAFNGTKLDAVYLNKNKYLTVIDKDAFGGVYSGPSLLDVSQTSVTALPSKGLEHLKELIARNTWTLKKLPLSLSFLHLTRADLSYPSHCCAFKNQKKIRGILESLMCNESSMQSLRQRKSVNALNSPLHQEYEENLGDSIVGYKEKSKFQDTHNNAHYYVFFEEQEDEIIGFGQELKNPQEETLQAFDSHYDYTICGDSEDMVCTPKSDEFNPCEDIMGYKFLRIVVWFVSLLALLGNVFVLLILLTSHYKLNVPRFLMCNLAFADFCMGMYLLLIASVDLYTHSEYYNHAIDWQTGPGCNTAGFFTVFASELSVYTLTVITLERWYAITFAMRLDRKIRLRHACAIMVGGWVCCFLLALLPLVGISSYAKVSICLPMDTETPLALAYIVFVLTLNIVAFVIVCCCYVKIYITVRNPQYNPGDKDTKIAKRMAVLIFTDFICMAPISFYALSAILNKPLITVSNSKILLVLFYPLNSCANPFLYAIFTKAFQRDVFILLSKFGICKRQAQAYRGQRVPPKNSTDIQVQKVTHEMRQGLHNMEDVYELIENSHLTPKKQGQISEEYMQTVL
Summary of the method: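 TSHR-HEK293 cells were plated and held 18 h at 37C/5% CO2, then given compound plus Ro20-1724 and stimulated with TSH at 1.5 ng/mL final. After 30 min at room temperature, cAMP was detected with cAMP-d2/anti-cAMP-cryptate (1 h) by fluorescence.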

[9] = target: Androgen receptor (Homo sapiens) (UniProt P10275); test: qHTS assay to identify small molecule agonists of the androgen receptor (AR) signaling pathway in the presence of an antagonist (AID 1259381; calls by dose curve; also: nearly all actives have a fitted effect of over 15% in size; also: potency is read from the fitted curve at half-maximal effect)
Sequence of Androgen receptor (Homo sapiens) (P10275 whole entry, looked up): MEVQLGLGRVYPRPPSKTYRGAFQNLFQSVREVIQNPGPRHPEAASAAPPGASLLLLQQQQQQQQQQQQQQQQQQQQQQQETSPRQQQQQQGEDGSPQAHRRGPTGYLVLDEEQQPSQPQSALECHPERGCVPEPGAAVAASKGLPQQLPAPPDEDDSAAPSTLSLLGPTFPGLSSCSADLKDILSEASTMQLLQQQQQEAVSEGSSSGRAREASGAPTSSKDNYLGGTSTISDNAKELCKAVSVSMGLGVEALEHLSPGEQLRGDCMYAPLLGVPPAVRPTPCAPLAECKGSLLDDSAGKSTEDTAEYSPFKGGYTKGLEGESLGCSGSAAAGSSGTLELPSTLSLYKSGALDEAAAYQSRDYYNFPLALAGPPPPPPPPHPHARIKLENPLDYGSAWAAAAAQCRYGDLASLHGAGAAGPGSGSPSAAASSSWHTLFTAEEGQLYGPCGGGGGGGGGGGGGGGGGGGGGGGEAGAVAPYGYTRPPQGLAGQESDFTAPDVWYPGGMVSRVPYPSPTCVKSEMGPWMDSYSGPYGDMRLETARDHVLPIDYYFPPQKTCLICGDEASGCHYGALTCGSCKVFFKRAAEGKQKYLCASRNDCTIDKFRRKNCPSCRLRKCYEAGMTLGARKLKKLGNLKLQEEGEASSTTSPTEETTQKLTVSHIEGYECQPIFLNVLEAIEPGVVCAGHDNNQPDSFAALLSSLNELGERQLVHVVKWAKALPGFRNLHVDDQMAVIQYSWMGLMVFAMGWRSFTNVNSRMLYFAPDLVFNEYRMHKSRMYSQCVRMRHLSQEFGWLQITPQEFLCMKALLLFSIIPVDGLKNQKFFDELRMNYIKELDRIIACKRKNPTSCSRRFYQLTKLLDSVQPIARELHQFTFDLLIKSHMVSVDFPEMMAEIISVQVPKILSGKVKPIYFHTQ
Summary of the method: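 Here, 15-concentration compound series were pin-transferred onto MDA-kb2 MMTV-luciferase cells already dosed with nilutamide (3.0uM final). After 16hr at 37C, ONE-Glo was added and luminescence read 30min later at room temperature.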

[10] = target: Estrogen receptor beta (Homo sapiens) (UniProt Q92731); test: qHTS assay to identify small molecule agonists of the estrogen receptor beta (ER-beta) signaling pathway (AID 1259377; active = well fitted activation curve with a large enough effect in the signal ratio in the repeat runs, not every such curve was filed as active; the % refers to the signal ratio)
Sequence of Estrogen receptor beta (Homo sapiens) (Q92731 whole entry, looked up, the tested form may be a part): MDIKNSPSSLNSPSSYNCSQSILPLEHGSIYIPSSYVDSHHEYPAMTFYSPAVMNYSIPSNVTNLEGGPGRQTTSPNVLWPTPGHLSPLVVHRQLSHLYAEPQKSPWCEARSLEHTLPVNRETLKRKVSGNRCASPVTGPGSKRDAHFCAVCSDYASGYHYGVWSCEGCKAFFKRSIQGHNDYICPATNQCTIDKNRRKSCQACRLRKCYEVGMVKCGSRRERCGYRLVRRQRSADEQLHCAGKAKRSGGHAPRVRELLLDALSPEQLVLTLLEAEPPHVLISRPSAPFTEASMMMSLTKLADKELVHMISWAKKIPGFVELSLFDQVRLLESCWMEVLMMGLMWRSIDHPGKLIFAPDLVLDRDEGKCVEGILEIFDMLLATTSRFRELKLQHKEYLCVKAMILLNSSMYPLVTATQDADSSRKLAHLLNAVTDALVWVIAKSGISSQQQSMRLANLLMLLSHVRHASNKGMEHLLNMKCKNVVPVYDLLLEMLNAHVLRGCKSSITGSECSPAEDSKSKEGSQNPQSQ
Summary of the method: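 Agonist mode cell assay in GripTite HEK293T cells expressing an ER-beta fusion that drives beta-lactamase from an Upstream Activator Sequence; 16 hr compound exposure at 37C, then 2 h LiveBLAzer B/G FRET substrate at room temperature, fluorescence read-out.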

Structure (SMILES)	Potency [1]	Potency [2]	Potency [3]	Potency [4]	Potency [5]	Potency [6]	Potency [7]	Potency [8]	Potency [9]	activity change, negative = inhibition [1]	cAMP activity change [7]	Potency [10]
Cn1c(=O)c2c(ncn2C)n(C)c1=O	17.4 µM (active) and inactive	55.1 µM (active) and inactive	inactive	inactive	61.9 µM (active) and inactive	–	–	–	–	–	–	–
CCCc1cc(=O)[nH]c(=S)[nH]1	inactive	inactive	inactive	inactive	inactive	inactive	inactive	inactive	–	–	–	–
CN(C)C(=S)SC(=S)N(C)C	280 nM (active) and 109 nM (active) and 2.66 µM (active)	3.96 µM (active) and inactive	1.25 µM (active) and 2.17 µM (active) and 1.06 µM (active)	1.37 µM (active) and 1.88 µM (active)	35.3 µM (active) and 3.06 µM (active) and inactive	–	inactive	inactive	–	–	–	–
O=C1O[C@H]([C@@H](O)CO)C(O)=C1O	inactive	inactive	inactive	inactive	inactive	–	inactive	inactive	–	–	–	–
CN1CCC[C@H]1c1cccnc1	inactive	inactive	inactive	inactive	inactive	–	–	–	–	–	–	–
CC12CCC(CC1)C(C)(C)O2	inactive	inactive	inactive	inactive	inactive	inactive	inactive	inactive	–	–	–	–
Cc1cc(=O)oc2cc(O)ccc12	15.4 µM (active) and 17.2 µM (active) and inactive	inactive	inactive	–	inactive	inactive	inactive	inactive	–	–	–	–
COc1ccc(CN(CCN(C)C)c2ccccn2)cc1	inactive	inactive	50.2 µM (active) and inactive	inactive	inactive	–	–	–	–	–	–	–
CC(=O)Nc1c(I)c(NC(C)=O)c(I)c(C(=O)O)c1I	inactive	inactive	inactive	inactive	inactive	–	inactive	inactive	–	–	–	–
CC(C)c1c(C(=O)Nc2ccccc2)c(-c2ccccc2)c(-c2ccc(F)cc2)n1CC[C@@H](O)C[C@@H](O)CC(=O)O	inactive	inactive	11.7 µM (active) and 25.5 µM (active)	13.2 µM (active) and 32.1 µM (active)	inactive	–	inactive	inactive	–	–	–	–
F[B-](F)(F)F	inactive	inactive	inactive and 62 µM (active)	inactive	inactive	–	inactive	inactive	–	–	–	–
CN(N=O)C(=O)N[C@@H]1[C@@H](O)[C@H](O)[C@@H](CO)O[C@@H]1O	inactive	inactive	inactive	–	inactive	inactive	inactive	inactive	–	–	–	–
CC(=O)CCC(=O)O	inactive	inactive	inactive	–	inactive	inactive	inactive	inactive	–	–	–	–
Cc1ncc([N+](=O)[O-])n1CCO	inactive	inactive	inactive	inactive	inactive	inactive	inactive	inactive	–	–	–	–
NC(CO)(CO)CO	inactive	inactive	inactive	inactive	inactive	inactive	inactive	inactive	–	–	–	–
COc1ccc2cc(S(=O)(=O)N[C@H](CC(=O)N[C@H](Cc3ccc(CN4[C@H](C)CCC[C@@H]4C)cc3)C(=O)N(C)C(C)C)c3ccc4c(c3)OCO4)ccc2c1	inactive	51.6 µM (active)	18.3 µM (active)	–	36.5 µM (active)	inactive	inactive	57.9 µM (active)	–	–	–	–
CS(=O)(=O)OCCCCOS(C)(=O)=O	inactive	inactive	inactive	inactive	inactive	inactive	inactive	inactive	–	–	–	–
CCCCC1(COC(=O)CCC(=O)O)C(=O)N(c2ccccc2)N(c2ccccc2)C1=O	inactive	inactive	inactive	inactive	inactive	inactive	inactive	inactive	inactive	–	–	–
CCCCC(CC)C(=O)O (centres undefined)	inactive	inactive	inactive	–	inactive	–	inactive	inactive	–	–	–	–
CCCCCCCCCCCC[N+](C)(C)Cc1ccccc1	2.13 µM (active) and 419 nM (active) and 3.76 µM (active)	23.9 µM (active) and 33.3 µM (active) and 26.6 µM (active)	30 µM (active) and 29.7 µM (active) and 10.6 µM (active)	–	67.3 µM (active) and 74.5 µM (active) and inactive	–	inactive	inactive	–	–	–	–
O=C1c2c(O)cccc2Cc2cccc(O)c21	inactive	inactive	inactive	–	inactive	–	inactive	inactive	–	–	–	–
CC1(C)S[C@@H]2[C@H](NC(=O)[C@H](N)c3ccccc3)C(=O)N2[C@H]1C(=O)O	inactive	inactive	inactive	–	inactive	–	inactive	inactive	–	–	–	–
C[C@](N)(Cc1ccc(O)c(O)c1)C(=O)O	inactive	inactive	inactive	–	inactive and 54.3 µM (active)	–	–	–	–	–	–	–
CCCC[P+](CCCC)(CCCC)CCCC	inactive	60.9 µM (active) and 62.3 µM (active) and 61.1 µM (active)	–	–	inactive	–	inactive	inactive	–	–	–	–

Structure (SMILES)	Potency [1]	Potency [2]	Potency [3]	Potency [4]	Potency [5]	Potency [6]	Potency [7]	Potency [8]	Potency [9]	activity change, negative = inhibition [1]	cAMP activity change [7]	Potency [10]
Cc1ncc([N+](=O)[O-])n1C	inactive	inactive	inactive	–	inactive	inactive	inactive	inactive	–	–	–	–
O=C(Nc1ncc([N+](=O)[O-])s1)c1cccs1	inactive	26.6 µM (active)	–	–	26.6 µM (active)	–	inactive	inactive	inactive	–	–	–
Nc1ccc(O)c([N+](=O)[O-])c1	13.5 µM (active)	27.3 µM (active)	–	inactive	43.3 µM (active)	inactive	–	–	–	–	–	–
O=C1NS(=O)(=O)c2ccccc21	inactive	inactive	inactive	–	inactive	–	inactive	inactive	–	–	–	–
Cc1ccc(S(=O)(=O)O)cc1	inactive	inactive	inactive	–	inactive	–	–	–	–	–	–	–
CN1CCc2cccc3c2[C@H]1Cc1ccc(O)c(O)c1-3	2.87 µM (active) and 18.8 µM (active)	55 µM (active) and 22.8 µM (active) and 26.6 µM (active)	55 µM (active) and 20.4 µM (active)	–	49.1 µM (active) and 22.8 µM (active) and 26.6 µM (active)	inactive	inactive	inactive	–	–	–	–
CCOC(N)=O	inactive	inactive	inactive	–	inactive	inactive	inactive	inactive	–	–	–	–
C1=CC2C3C=CC(C3)C2C1 (centres undefined)	–	inactive	inactive	inactive	inactive	–	inactive	–	–	–	–	–
CC(=O)CC(c1ccccc1)c1c(O)c2ccccc2oc1=O (centres undefined)	27.4 µM (active) and inactive	inactive	inactive	–	inactive	–	–	–	–	–	–	–
O=c1[nH]cnc2c1ncn2[C@H]1CC[C@@H](CO)O1	inactive	inactive	inactive	–	inactive	inactive	inactive	inactive	–	–	–	–
O=C1OC2(c3ccccc31)c1cc(Br)c(O)c(Br)c1Oc1c2cc(Br)c(O)c1Br	inactive	7.81 µM (active) and 22.3 µM (active) and 11.9 µM (active)	inactive	–	11 µM (active) and 19.9 µM (active) and 10.6 µM (active)	inactive	–	24.7 µM (active) and 21.1 µM (active)	–	–	–	–
NC(=O)n1c(O)c(C(=O)c2cccs2)c2cc(Cl)ccc21	10.6 µM (active)	29.8 µM (active)	–	–	29.8 µM (active)	inactive	inactive	inactive	–	–	–	–
COc1cccc(O)c1O	8.97 µM (active)	–	56.6 µM (active)	inactive	–	inactive	–	–	inactive	–	–	–
COc1ccc2c(c1)c(CC(=O)O)c(C)n2C(=O)c1ccc(Cl)cc1	inactive	inactive	–	inactive	inactive	inactive	inactive	inactive	inactive	–	–	–
Cc1cccc(C)c1	inactive	inactive	inactive	–	inactive	inactive	inactive	inactive	–	–	–	–
CC(=O)C(=O)O	inactive	inactive	inactive	–	inactive	–	inactive	inactive	–	–	–	–
CC(O)(P(=O)(O)O)P(=O)(O)O	inactive	inactive	inactive	–	inactive	–	inactive	inactive	–	–	–	–
Nc1ccc([N+](=O)[O-])cc1O	–	30.6 µM (active)	–	–	27.3 µM (active)	–	–	–	–	–	–	–
C=C1CC[C@H](O)C/C1=C\C=C1/CCC[C@]2(C)[C@@H]([C@H](C)CCCC(C)C)CC[C@@H]12	17.1 µM (active)	–	42.9 µM (active)	–	–	inactive	inactive	inactive	–	–	–	–
Nc1ccc2c(c1)CN1C(=O)c3ccccc3C1=N2	–	–	5.8 µM (active)	–	–	0.092 µM (active)	–	–	0.231 µM (active)	-44.1% [at 19 µM] (inactive)	-1.34% [at 18.9 µM, stronger effect = higher value] (inactive)	–
CCN(Cc1c(F)cccc1Cl)c1c([N+](=O)[O-])cc(C(F)(F)F)cc1[N+](=O)[O-]	inactive	inactive	30.6 µM (active)	–	inactive	inactive	–	–	–	–	–	–
COc1ccc(OC(F)(F)F)cc1CN[C@H]1CCCN[C@H]1c1ccccc1	10.9 µM (active)	48.6 µM (active)	34.4 µM (active)	–	inactive	inactive	inactive	–	–	–	–	–
C1CCC(C(CC2CCCCN2)C2CCCCC2)CC1 (centres undefined)	–	29.8 µM (active)	23.7 µM (active)	18.8 µM (active)	inactive	inactive	inactive	33.5 µM (active)	inactive	–	–	inactive

Reference: PubChem BioAssay (Tox21)
